Measured values: article PMC12214610

How the values were obtained:
[1] = target: 30S ribosome-binding factor (UniProt P0A7G2)
[2] = target: Large ribosomal subunit protein uL24 (UniProt P60624)
[3] = target: Small ribosomal subunit protein uS13 (UniProt P0A7S9)
Actin, cytoplasmic 2 = Actin, cytoplasmic 2 (UniProt P63261)
[4] = target: Heat shock 70 kDa protein 1B (UniProt P0DMV9)
[5] = target: Heat shock cognate 71 kDa protein (UniProt P11142)
[6] = target: Peptidyl-prolyl cis-trans isomerase A (UniProt P62937)
[7] = target: Elongation factor 1-alpha 1 (UniProt P68104)
[8] = target: Adenylyl cyclase-associated protein 1 (UniProt Q01518)
Cofilin-1 = Cofilin-1 (UniProt P23528)
[9] = target: DNA-binding protein HU-beta (UniProt P0ACF4)
[10] = target: Large ribosomal subunit protein bL9 (UniProt P0A7R1)
[11] = target: Large ribosomal subunit protein eL20 (UniProt Q02543)
[12] = target: Large ribosomal subunit protein eL24 (UniProt P83731)
[13] = target: Small ribosomal subunit protein uS11 (UniProt P62263)
[14] = target: Small ribosomal subunit protein uS4 (UniProt P46781)
[15] = target: Large ribosomal subunit protein eL6 (UniProt Q02878)
[16] = target: Large ribosomal subunit protein uL2 (UniProt P60422)
[17] = target: Large ribosomal subunit protein uL22 (UniProt P61175)
[18] = target: Large ribosomal subunit protein uL4 (UniProt P36578)
[19] = target: Small ribosomal subunit protein bS21 (UniProt P68679)
[20] = target: Small ribosomal subunit protein uS19 (UniProt P0A7U3)
[21] = target: Small ribosomal subunit protein uS3 (UniProt P0A7V3)
[22] = target: Small ribosomal subunit protein uS8 (UniProt P0A7W7)
[23] = target: Small ribosomal subunit protein uS5 (UniProt P0A7W1)
[24] = target: Large ribosomal subunit protein eL36 (UniProt Q9Y3U8)

Cofilin-1, sequence (P23528 whole entry): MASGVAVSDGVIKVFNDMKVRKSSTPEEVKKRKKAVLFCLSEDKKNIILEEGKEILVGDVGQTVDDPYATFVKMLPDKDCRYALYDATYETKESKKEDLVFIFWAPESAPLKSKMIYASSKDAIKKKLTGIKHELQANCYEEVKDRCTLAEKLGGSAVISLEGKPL
Heat shock cognate 71 kDa protein, sequence (P11142 whole entry): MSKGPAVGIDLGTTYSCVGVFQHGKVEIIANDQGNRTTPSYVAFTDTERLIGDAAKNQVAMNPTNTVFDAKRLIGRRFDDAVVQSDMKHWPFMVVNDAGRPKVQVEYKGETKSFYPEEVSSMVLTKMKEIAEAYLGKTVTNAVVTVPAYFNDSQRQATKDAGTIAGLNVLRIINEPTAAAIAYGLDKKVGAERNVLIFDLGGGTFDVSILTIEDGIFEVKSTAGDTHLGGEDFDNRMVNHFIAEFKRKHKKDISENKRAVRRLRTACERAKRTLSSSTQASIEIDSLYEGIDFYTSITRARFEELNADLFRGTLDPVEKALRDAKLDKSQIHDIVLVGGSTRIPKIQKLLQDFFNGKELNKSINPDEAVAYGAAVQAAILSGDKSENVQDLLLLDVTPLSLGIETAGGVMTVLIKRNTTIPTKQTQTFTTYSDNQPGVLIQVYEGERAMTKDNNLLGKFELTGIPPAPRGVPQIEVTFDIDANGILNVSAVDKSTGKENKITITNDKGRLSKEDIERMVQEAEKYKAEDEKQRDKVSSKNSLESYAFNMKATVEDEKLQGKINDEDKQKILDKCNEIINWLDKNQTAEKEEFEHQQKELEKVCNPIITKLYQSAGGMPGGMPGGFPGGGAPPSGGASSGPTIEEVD
Profilin-1, P07737, sequence (P07737 whole entry): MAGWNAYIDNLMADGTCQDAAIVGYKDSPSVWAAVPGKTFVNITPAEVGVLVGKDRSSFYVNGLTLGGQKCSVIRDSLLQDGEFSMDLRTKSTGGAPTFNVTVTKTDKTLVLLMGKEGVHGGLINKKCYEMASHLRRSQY
Heat shock 70 kDa protein 1B, sequence (P0DMV9 whole entry): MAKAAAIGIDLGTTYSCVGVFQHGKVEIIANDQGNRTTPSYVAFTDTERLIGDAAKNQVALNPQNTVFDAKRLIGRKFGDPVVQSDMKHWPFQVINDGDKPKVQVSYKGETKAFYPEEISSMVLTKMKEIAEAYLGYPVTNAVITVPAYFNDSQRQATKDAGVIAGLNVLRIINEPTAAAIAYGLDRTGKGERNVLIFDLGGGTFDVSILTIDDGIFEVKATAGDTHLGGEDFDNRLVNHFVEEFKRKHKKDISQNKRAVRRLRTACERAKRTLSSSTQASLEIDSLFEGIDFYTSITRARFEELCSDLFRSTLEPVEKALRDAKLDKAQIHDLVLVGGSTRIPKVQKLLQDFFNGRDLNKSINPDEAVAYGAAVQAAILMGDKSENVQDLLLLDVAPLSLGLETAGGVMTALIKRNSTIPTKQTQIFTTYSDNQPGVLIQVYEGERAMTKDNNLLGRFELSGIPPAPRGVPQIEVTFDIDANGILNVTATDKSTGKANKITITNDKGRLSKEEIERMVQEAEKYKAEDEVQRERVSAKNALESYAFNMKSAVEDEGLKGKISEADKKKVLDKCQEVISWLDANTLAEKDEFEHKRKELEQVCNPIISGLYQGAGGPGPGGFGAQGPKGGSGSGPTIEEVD

Small ribosomal subunit protein uS7, P02359
listed as a hit [1]: yes | listed as a hit [2]: yes | listed as a hit [3]: yes

Polyubiquitin-B, P0CG47
listed as a hit (Actin, cytoplasmic 2): yes | listed as a hit [4]: yes | listed as a hit [5]: yes | listed as a hit [6]: yes

Elongation factor 2, P13639
listed as a hit (Actin, cytoplasmic 2): yes | listed as a hit [7]: yes

Actin, alpha skeletal muscle, P68133
listed as a hit [8]: yes

Profilin-1, P07737
listed as a hit (Cofilin-1): yes

Large ribosomal subunit protein bL19, P0A7K6
listed as a hit [9]: yes

Peptidyl-prolyl cis-trans isomerase A, P62937
listed as a hit [7]: yes

Large ribosomal subunit protein bL28, P0A7M2
listed as a hit [10]: yes

Small ribosomal subunit protein uS4, P46781
listed as a hit [11]: yes

Large ribosomal subunit protein uL4, P36578
listed as a hit [12]: yes | listed as a hit [13]: yes | listed as a hit [14]: yes

Large ribosomal subunit protein eL28, P46779
listed as a hit [15]: yes

Large ribosomal subunit protein bL9, P0A7R1
listed as a hit [16]: yes

Large ribosomal subunit protein bL32, P0A7N4
listed as a hit [17]: yes

Large ribosomal subunit protein uL16, P27635
listed as a hit [18]: yes | listed as a hit [14]: yes

Small ribosomal subunit protein bS18, P0A7T7
listed as a hit [19]: yes

Large ribosomal subunit protein bL31, P0A7M9
listed as a hit [20]: yes

Small ribosomal subunit protein uS2, P0A7V0
listed as a hit [21]: yes | listed as a hit [22]: yes

Small ribosomal subunit protein uS10, P0A7R5
listed as a hit [21]: yes

Small ribosomal subunit protein uS4, P0A7V8
listed as a hit [23]: yes

Small ribosomal subunit protein uS5, P0A7W1
listed as a hit [22]: yes

Large ribosomal subunit protein eL15, P61313
listed as a hit [24]: yes
